Compound activity (PubChem BioAssay)
Compounds with a hit are over-represented: about 7.5% of the library has one in this group of screens.
HCV inh – inhibitors of hepatitis C virus infection; Huh7.5.1 HCVcc-Cre infection, luciferase reporter, 44 h; Potency, µM (doses to about 41.8 µM), for inactives: top-dose activity change, negative = inhibition, usual class: inhibitors; 3.4% of 340,000 active; also: potency is read from the fitted curve at half-maximal effect
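A cell-based infection assay in which seeded cells (1,000 per well) receive test compound after 4 h, are inoculated with HCVcc-Cre at approximately 0.5 moi, and are incubated 44 h before luminescence detection.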
VACV Venus inh – vaccinia inhibition (Venus reporter). Vaccinia virus Venus reporter expression, fluorescence. Potency, µM (doses to about 36.5 µM), for inactives: top-dose activity change, negative = inhibition, most hits filed as inhibitors. 0.46% of 330,000 active; calls by dose curve; tested in A549 cells; also: potency is read from the fitted curve at half-maximal effect; nearly all actives have a fitted effect of over 30% in size
Giardia FBPA inh – blocks Giardia fructose-bisphosphate aldolase activity; purified Giardia FBPA; Potency, µM (highest dose often 59.6 µM), for inactives: top-dose activity, negative = inhibition, usual class: inhibitors; A8B2U2; AID 2451; 0.71% of 290,000 active; also: potency is read from the fitted curve at half-maximal effect; nearly all actives have a fitted effect of over 55% in size
Target sequence (A8B2U2 whole entry, looked up): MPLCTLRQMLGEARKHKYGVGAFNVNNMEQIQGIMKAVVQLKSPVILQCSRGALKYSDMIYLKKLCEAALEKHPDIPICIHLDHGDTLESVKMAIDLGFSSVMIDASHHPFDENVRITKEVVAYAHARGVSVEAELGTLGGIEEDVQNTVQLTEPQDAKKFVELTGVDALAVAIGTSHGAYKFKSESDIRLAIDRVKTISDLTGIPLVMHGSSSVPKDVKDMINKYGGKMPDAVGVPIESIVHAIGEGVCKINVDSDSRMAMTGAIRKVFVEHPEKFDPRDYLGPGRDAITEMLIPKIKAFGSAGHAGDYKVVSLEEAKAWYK
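40 nM FBPA preincubated 10 min at RT with compound (up to 57.5 uM final), then substrate plus GAPDH/TPI/NAD/arsenate coupling and diaphorase/resazurin added. Fluorescence read after 20 min at RT, 525/598 nm.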
FMDV antiviral – blocks foot and mouth disease virus | 1.2% of 410,000 active | AID 1159524 | FMDV antiviral cell-based qHTS | Potency, µM (doses to about 57.9 µM), inactives show at the highest dose activity change, negative = inhibition, most hits filed as inhibitors; calls by dose curve; tested in HEK293T cells; also: read-out not given here; potency is read from the fitted curve at half-maximal effect; nearly all actives have a fitted effect of over 45% in size
HCMV antiviral – human cytomegalovirus inhibition; HFF cells, HCMV-luciferase reporter, 72 h; active compounds read low; activity change, negative = inhibition, % at 57.5 µM; 4.5% of 410,000 active; AID 1259415; in the data active = activity change below about -60%; inconclusive = no clear call, values can overlap the other calls; inactive = above about -39%
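Human foreskin fibroblasts infected with luciferase-reporter HCMV at MOI 1 PFU/cell, compounds at two doses. Luciferase measured 72 h post infection; normalized to buffer-only basal and Salinomycin (10uM) controls.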
VACV mCherry inh – vaccinia inhibition (mCherry reporter); Vaccinia virus mCherry reporter infection, fluorescence; Potency, µM (top dose mostly 36.5 µM), without a hit: at the top dose activity change, negative = inhibition, most hits filed as inhibitors; 0.63% of 310,000 active; calls by dose curve; tested in A549 cells; also: potency is read from the fitted curve at half-maximal effect; nearly all actives have a fitted effect of over 35% in size
Active calls of the source: *; i = inactive; ? = inconclusive; . = not tested or not shown; ! = not confirmed by another sample; [ ] = another dose, or the depositor's remark. Unless noted, calls follow the shape of the dose curve; as a rule, active = well fitted curve in the direction sought with a large enough effect; inconclusive = small, poorly fitted or top-dose-only effect, or another doubt; inactive = no such curve, though single readings can be large; an effect the other way counts as inactive or inconclusive. % is scaled to controls: 0 for no effect and ±100 for the full control effect.

SMILES | HCV inh | VACV Venus inh | Giardia FBPA inh | FMDV antiviral | HCMV antiviral | VACV mCherry inh
Cc1ccc(-n2nnnc2SCC(=O)N2CCc3ccccc3C2)c(C)c1 | 13µM* | -12% | -8% | -2% | -4 | -16%
O=S(=O)(O)c1cc(O)c(N=Nc2ccc(O)cc2O)c2ccccc12 | -4% | i | . | 28µM* | ? | 351%
C=CCn1c(=N)n(CC(=O)c2ccc(Br)s2)c2ccccc21 | ? | . | 12% | -41% | -74* | .
Cc1cccc(NC(=O)CSCC(=O)Nc2cccc(S(=O)(=O)N3CCCCCC3)c2)c1 | 0% | -17% | . | -1% | -33 | -2%
Nc1ccc(/C=C/c2ccnc3ccccc23)c(N)c1 | . | 17% | . | . | . | -12%
Cc1cc2c(cc1C)C(c1cccc([N+](=O)[O-])c1)CC(=O)N2 (stereo not given) | ? | 1µM* | -3% | -27% | 4 | 0.35µM*
COc1ccc2c(c1)CCc1cn3nc(C)cc3nc1-2 | ? | -18% | 18µM* | -1% | 19 | -28%
O=S(=O)(NCCCCCNS(=O)(=O)c1c(F)cccc1F)c1ccc2c(c1)OCCO2 | . | . | . | 56% | -9 | .
COCCCC/C(=N\OCCN)c1ccc(C(F)(F)F)cc1 | 16µM*! | -18% | -7% | -21% | 19 | -29%
CC1CCC(C(C)C)[C@H](OC(=O)c2ccccc2)C1 (stereo not given in full) | . | -3% | 5% | 3% | . | i
COC(=O)C1=C(C)N(Cc2ccccc2)C(=NCc2ccccc2)N[C@H]1c1cccc(F)c1 | ? | ? | 2% | ? | -26 | ?
CCOC(=O)c1c(C)nc2c(c1-c1cc(OC)ccc1OC)C(=O)c1ccccc1-2 | ? | . | -5% | 4% | -23 | .
Cc1occc1C(=O)Nc1nnc(C(F)(F)F)s1 | 3% | -12% | -12% | 36% | -10 | -12%
CCN(CCCNc1ncnc2nc[nH]c12)c1cccc(C)c1 | ? | -28% | -12% | ? | -76* | ?
CCCCOc1cccc(C(=O)Nc2ccc(NC(=O)c3ccco3)cc2)c1 | 5% | ? | 1% | -8% | -78* | -29%
c1ccc(C(c2c[nH]c3ccccc23)c2c[nH]c3ccccc23)nc1 | 0% | ? | -3% | -29% | 23 | .
Cc1nonc1CN(C)C(=O)c1ccc(OC2CCN(C(=O)c3cccnc3)CC2)cc1 | 1% | -3% | 9% | 35% | 35 | -10%
CCCN(c1ccccc1CC)S(=O)(=O)c1ccc2c(c1)CC(C)N2C(=O)C1CC1 (stereo not given) | . | ? | . | ? | -93* | ?
Cc1ccccc1C(=O)N=c1c(C#N)cc2c(=O)n3cccc(C)c3nc2n1Cc1ccco1 | . | . | -1% | . | . | .
O=c1oc2ccccc2c(Nc2cc3ccccc3cc2O)c1[N+](=O)[O-] | -15% | -20% | 6.3µM* | 0% | -2 | ?
CC/C(=N/Nc1cccc(Cl)c1)c1cnnc(SC)n1 | ? | -5% | -5% | -23% | -15 | 7%
CCN(Cc1ccccc1)C(=O)Nc1c(Cl)cccc1Cl | . | . | . | . | 33 | .
COCC(=O)Nc1cc(C(=O)N2CCCC2c2nccs2)c2c(c1)nc(-c1ccncc1)n2C (stereo not given) | . | -4% | . | -5% | . | -12%
CCn1ccnc1CN(C)Cc1cn(-c2cccc(C)c2)nc1-c1cccc(F)c1 | 3.5µM* | . | -4% | 0% | -38 | .
COc1cc2c(cc1OC)CN(CC(=O)Nc1ccc(C)cc1)CC2 | -2% | . | -24% | -7% | -32 | .
SMILES | HCV inh | VACV Venus inh | Giardia FBPA inh | FMDV antiviral | HCMV antiviral | VACV mCherry inh
O=C(OCCN=C1NS(=O)(=O)c2ccccc21)c1ccco1 | -3% | -19% | 12% | 23% | 5 | -12%
O=C1C(Cl)=C(NCCN2CCCCC2)C(=O)c2ccccc21 | 7.9µM* | . | ? | 40µM* | . | .
CC(C)CCNC(=O)COc1ccc(N(C)S(=O)(=O)c2ccc(F)cc2)cc1 | -7% | -11% | 0% | -6% | -87* | i
Cc1ccc(NS(=O)(=O)c2cc(NC(=O)c3ccc4c(c3)NC(=O)CS4)ccc2Cl)c(C)c1 | 10µM* | . | -13% | -22% | -94* | .
COc1ccc2cc(-c3nc4ccc(C(=O)O)cc4[nH]3)c(=O)oc2c1 | . | -11% | . | 1µM* | -16 | -15%
Cc1ccc(C)c(S(=O)(=O)N2CCN(c3nc(-c4cccnc4)nc4ccccc34)CC2)c1 | 11µM* | . | . | ? | 20 | .
Cc1cc(Nc2sc(C(=O)c3ccc(F)cc3)c(N)c2C(=O)Nc2ccc(F)cc2)ccc1Cl | . | ? | . | 10µM* | -108* | 5µM*
CC(=O)[C@]1(O)CCC2C3CCC4=CC(=O)CC[C@@]4(C)C3CC[C@]21C (stereo not given in full) | . | 15% | 0% | -13% | . | 14%
NCC12CC3CC(C1)CC(c1ccc(Cl)cc1)(C3)C2 | ? | 13µM* | -1% | -29% | -40 | ?
O=C(NC(=S)Nc1ccc(CN2CCOCC2)cc1)c1ccc(-c2ccc(Cl)cc2)o1 | 6% | . | -5% | ? | -28 | .
CCOC(=O)N1CCN(C(=O)CSc2nnc(-c3ccc(C)c(C)c3)o2)CC1 | 2% | ? | 2% | 0% | -17 | 10µM*
COc1ccc2oc(=O)cc(CN(C)Cc3ccccc3)c2c1 | 7.9µM* | -16% | 2% | -5% | ? | i
Cc1[nH]c(C(=O)N/N=C/c2ccc(C(=O)O)cc2)c(C)c1C(=O)N/N=C/c1ccc(C(=O)O)cc1 | -14% | -10% | -8% | -2% | -6 | -1%
CN(C)S(=O)(=O)N1CCc2ccc(NC(=O)c3ccc(C(F)(F)F)cc3)cc2C1 | 7.9µM* | . | 4% | ? | ? | .
C[C@@H]1Cn2cnc(C(=O)N[C@@H](Cc3c[nH]c4ccccc34)C(=O)OC(C)(C)C)c2C(=O)N1 | . | -18% | . | -18% | -8 | i
CC(C)(C)NC(=O)C[C@H]1C[C@H](C(=O)N2CCCCC2)[C@@]2(C)c3[nH]c4ccc(Cl)cc4c3CCN2C1=O | 15% | ? | . | 0% | -23 | i
CCCCN(C)CCNC(=S)Nc1ccc2nc(N3CCN(CC)CC3)cc(C)c2c1 | ? | ? | 2% | -9% | -4 | ?
CCN(CC)c1ccc(-c2nnc(SCC(=O)NCc3ccco3)n2CC)cc1 | . | -28% | . | . | . | -23%
CSc1ccc(/C=C/c2nc3ccccc3n2S(=O)(=O)c2ccc(F)c(C)c2)cc1 | . | -19% | . | -77% | -36 | -13%
O=C1c2ccccc2-c2onc3ccc(NCc4ccco4)c1c23 | 10µM* | 159% | ? | ? | . | 84%
